# Assay results published in PubChem BioAssay (NCATS).
# “And” between values parts separate entries of the source, which are not always exact repeats. Equal entries are not always repeated. Records with an inconclusive call do not appear. A call without a number means that no potency is given here. Values without a mark were called inactive. The source made the active and inactive calls. The call rests on the fitted dose curve; in most records, active means well fitted inhibition curve with a large enough effect; inconclusive means small, poorly fitted or top-dose-only effect; inactive means flat fitted curve, though single readings scatter.
# What was measured:
# CRL-7250 = normal cell line; experiment: Cytotoxic Profiling of Annotated Libraries Using Quantitative High-Throughput Screening (AID 1296008); settings: Five cell lines viability, CellTiter-Glo ATP luminescence, 48-72 h; max response: active compounds read low
# Outline: (§1)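 Cytotoxicity was measured as CellTiter-Glo ATP luminescence, read after 10 min at room temperature. Compound treatment of the cells lasted 48 or 72 hr at 37 degrees Celsius in a qHTS format.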
# HEK293 = experiment: as above; settings: Five cell lines viability, CellTiter-Glo ATP luminescence, 48-72 h; max response: active compounds read low
# Outline: as §1
# KB-3-1 = experiment: as above; settings: Five cell lines viability, CellTiter-Glo ATP luminescence, 48-72 h; max response: active compounds read low
# Outline: as §1
# NIH3T3 [1] = experiment: as above; settings: Five cell lines viability, CellTiter-Glo ATP luminescence, 48-72 h; max response: active compounds read low
# Outline: as §1
# MCC-13 = experiment: qHTS assay to identify novel small-molecules to repurpose for Merkel cell carcinoma treatment (AID 1296009); settings: MCC and control cell lines, CellTiter-Glo viability, 72 h; series mostly up to 46 µM
# Outline: (§2)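 72 hr, 37 degree celsius; NPC 8-pt / MIPE 11-pt dose response; compound pinned in DMSO; CellTiter-Glo, 10 min RT, luminescence; normalized to no-cell and DMSO controls.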
# MKL-1 = experiment: as above; settings: MCC and control cell lines, CellTiter-Glo viability, 72 h; series mostly up to 46 µM
# Outline: as §2
# MKL-2 = experiment: as above; settings: MCC and control cell lines, CellTiter-Glo viability, 72 h; series mostly up to 46 µM
# Outline: as §2
# HaCat [2] = experiment: Cytotoxic Profiling of Annotated Libraries Using Quantitative High-Throughput Screening (AID 1296008); settings: Five cell lines viability, CellTiter-Glo ATP luminescence, 48-72 h; max response: active compounds read low
# Outline: as §1
# MCC-26 = experiment: qHTS assay to identify novel small-molecules to repurpose for Merkel cell carcinoma treatment (AID 1296009); settings: MCC and control cell lines, CellTiter-Glo viability, 72 h; series mostly up to 46 µM
# Outline: as §2
# UISO = experiment: as above; settings: MCC and control cell lines, CellTiter-Glo viability, 72 h; series mostly up to 46 µM
# Outline: as §2
# HACAT [3] = experiment: as above; settings: MCC and control cell lines, CellTiter-Glo viability, 72 h; at 44.8 µM (top of the series) unless noted
# Outline: as §2
# NIH3T3 [4] = experiment: as above; settings: MCC and control cell lines, CellTiter-Glo viability, 72 h; at 44.8 µM (top of the series) unless noted
# Outline: as §2
# HEK293T = experiment: as above; settings: MCC and control cell lines, CellTiter-Glo viability, 72 h; at 44.8 µM (top of the series)
# Outline: as §2
# Further: nearly all actives have a fitted effect of over 60% in size.
# Potency means the concentration at half of the fitted maximal effect.
structure (smiles),measurement,setting,value
Nc1nc2[nH]cc(CCc3ccc(C(=O)N[C@@H](CCC(=O)O)C(=O)O)cc3)c2c(=O)[nH]1,max response,CRL-7250,-1.95%
same,Potency,HEK293,1.48 µM (active)
same,max response,KB-3-1,-20.9% and 0.617%
same,Potency,NIH3T3 [1],1.18 µM (active)
same,Potency,MCC-13,inactive
same,Potency,MKL-1,inactive
same,Potency,MKL-2,inactive
O=C(O)[C@@H](c1ccc(OCc2ccc3ccccc3n2)cc1)C1CCCC1,max response,CRL-7250,-8.88%
same,max response,HEK293,-13%
same,max response,HaCat [2],-16.3%
same,max response,KB-3-1,-4.52%
same,max response,NIH3T3 [1],-0.267%
same,Potency,MCC-13,inactive
same,Potency,MCC-26,inactive
same,Potency,MKL-1,inactive
same,Potency,MKL-2,inactive
same,Potency,UISO,inactive
CN(C)C(=O)c1ccc(S(=O)(=O)c2ccc(NC(=O)[C@@](C)(O)C(F)(F)F)c(Cl)c2)cc1,Potency,CRL-7250,5.26 µM (active) and 5.8 µM (active)
same,Potency,HEK293,3.72 µM (active)
same,max response,KB-3-1,-27.1% and -22.5%
same,outcome,NIH3T3 [1],inactive
same,outcome,HACAT [3],inactive
same,Potency,MCC-13,inactive
same,Potency,MCC-26,inactive
same,Potency,MKL-1,inactive
same,outcome,NIH3T3 [4],inactive
OC(CCN1CCCCC1)(c1ccccc1)C1CC2C=CC1C2 (centres undefined),outcome,CRL-7250,inactive
same,outcome,HEK293,inactive
same,max response,KB-3-1,-2.63% and -12.8%
same,outcome,KB-3-1,inactive
same,outcome,NIH3T3 [1],inactive
same,outcome,HACAT [3],inactive
same,outcome,HEK293T,inactive
same,Potency,MCC-13,inactive
same,Potency,MCC-26,inactive
same,Potency,MKL-1,inactive
same,Potency,MKL-2,inactive
same,outcome,NIH3T3 [4],inactive
same,Potency,UISO,inactive
CCn1c(-c2nonc2N)nc2cnc(Oc3cccc(NC(=O)c4ccc(OCCN5CCOCC5)cc4)c3)cc21,Potency,CRL-7250,20.9 µM (active)
same,Potency,HEK293,11.8 µM (active)
same,Potency,KB-3-1,5.9 µM (active)
same,Potency,NIH3T3 [1],14.8 µM (active)
same,Potency,MCC-26,inactive
same,Potency,MKL-2,inactive
COc1ccc(COc2cc3oc(=O)c4cc(C(C)O)ccc4c3cc2OC)cc1 (centres undefined),Potency,CRL-7250,10.5 µM (active)
same,Potency,HEK293,14.8 µM (active)
same,outcome,HaCat [2],inactive
same,outcome,HACAT [3],inactive
same,Potency,MCC-13,inactive
same,Potency,MCC-26,inactive
same,Potency,MKL-1,inactive
same,Potency,MKL-2,inactive
same,Potency,UISO,inactive
CC1(C)SCCN(S(=O)(=O)c2ccc(OCC#CCO)cc2)[C@@H]1C(=O)NO,max response,CRL-7250,-4.21%
same,max response,HEK293,-25.6%
same,outcome,KB-3-1,inactive
same,max response,NIH3T3 [1],-11.8%
same,Potency,MCC-13,inactive
same,Potency,MCC-26,inactive
same,Potency,MKL-2,inactive
same,Potency,UISO,inactive
CN(C)c1ccc(C2Nc3ccc4ccccc4c3C3=C2C(=O)CC(C)(C)C3)cc1Br (centres undefined),max response,CRL-7250,-23.7% and -20.8%
same,max response,HaCat [2],-24.3% and -7.34%
same,max response,KB-3-1,1.11% and -17.2%
same,max response,NIH3T3 [1],-6.99% and -2.22%
same,Potency,MCC-13,inactive
same,Potency,MCC-26,inactive
same,Potency,MKL-1,inactive
same,Potency,MKL-2,inactive
same,Potency,UISO,inactive
CN(C)c1ccc(Nc2nc(N)n(C(=O)c3c(F)cccc3F)n2)cc1,max response,CRL-7250,4.97%
same,Potency,NIH3T3 [1],10.5 µM (active)
same,Potency,MCC-26,inactive
same,Potency,MKL-2,inactive
same,Potency,UISO,inactive
COc1ccc(C2=N[C@H](c3ccc(Cl)cc3)[C@H](c3ccc(Cl)cc3)N2C(=O)N2CCNC(=O)C2)c(OC(C)C)c1,Potency,CRL-7250,3.32 µM (active)
same,Potency,HEK293,11.8 µM (active)
same,Potency,MCC-13,inactive
same,Potency,MCC-26,inactive
same,Potency,MKL-1,9.35 µM (active)
Cc1cc2c(F)c(Oc3ncnn4cc(OC[C@@H](C)O)c(C)c34)ccc2[nH]1,max response,CRL-7250,-47.3%
same,Potency,HEK293,3.72 µM (active)
same,Potency,MCC-13,inactive
same,Potency,MCC-26,inactive
same,Potency,MKL-1,inactive
CCc1cc(Nc2nccc(-c3c(-c4ccc(OC)c(C(=O)Nc5c(F)cccc5F)c4)nc4ccccn34)n2)c(OC)cc1N1CCC(N2CCN(S(C)(=O)=O)CC2)CC1,max response,CRL-7250,-19.7%
same,outcome,HaCat [2],inactive
same,max response,KB-3-1,5.37% and -9.54%
same,max response,NIH3T3 [1],-25.3%
same,outcome,HACAT [3],inactive
same,Potency,MCC-13,inactive
same,Potency,MCC-26,inactive
same,Potency,MKL-1,inactive
